The record followed here is publication PMC4336329 (PLoS ONE, 2015).

Among all 310,000 compounds or so, about 14,000 (4.5%) showed an effect of 50% or more. The effect is printed as a negative number. The entries come from a sample that favours strong results as a whole.
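Also: peak tail current of the secondary pulse compared with the same well before compound.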

Sequence of human ether-à-go-go-related gene (hERG) potassium channel (Q12809 whole entry, looked up): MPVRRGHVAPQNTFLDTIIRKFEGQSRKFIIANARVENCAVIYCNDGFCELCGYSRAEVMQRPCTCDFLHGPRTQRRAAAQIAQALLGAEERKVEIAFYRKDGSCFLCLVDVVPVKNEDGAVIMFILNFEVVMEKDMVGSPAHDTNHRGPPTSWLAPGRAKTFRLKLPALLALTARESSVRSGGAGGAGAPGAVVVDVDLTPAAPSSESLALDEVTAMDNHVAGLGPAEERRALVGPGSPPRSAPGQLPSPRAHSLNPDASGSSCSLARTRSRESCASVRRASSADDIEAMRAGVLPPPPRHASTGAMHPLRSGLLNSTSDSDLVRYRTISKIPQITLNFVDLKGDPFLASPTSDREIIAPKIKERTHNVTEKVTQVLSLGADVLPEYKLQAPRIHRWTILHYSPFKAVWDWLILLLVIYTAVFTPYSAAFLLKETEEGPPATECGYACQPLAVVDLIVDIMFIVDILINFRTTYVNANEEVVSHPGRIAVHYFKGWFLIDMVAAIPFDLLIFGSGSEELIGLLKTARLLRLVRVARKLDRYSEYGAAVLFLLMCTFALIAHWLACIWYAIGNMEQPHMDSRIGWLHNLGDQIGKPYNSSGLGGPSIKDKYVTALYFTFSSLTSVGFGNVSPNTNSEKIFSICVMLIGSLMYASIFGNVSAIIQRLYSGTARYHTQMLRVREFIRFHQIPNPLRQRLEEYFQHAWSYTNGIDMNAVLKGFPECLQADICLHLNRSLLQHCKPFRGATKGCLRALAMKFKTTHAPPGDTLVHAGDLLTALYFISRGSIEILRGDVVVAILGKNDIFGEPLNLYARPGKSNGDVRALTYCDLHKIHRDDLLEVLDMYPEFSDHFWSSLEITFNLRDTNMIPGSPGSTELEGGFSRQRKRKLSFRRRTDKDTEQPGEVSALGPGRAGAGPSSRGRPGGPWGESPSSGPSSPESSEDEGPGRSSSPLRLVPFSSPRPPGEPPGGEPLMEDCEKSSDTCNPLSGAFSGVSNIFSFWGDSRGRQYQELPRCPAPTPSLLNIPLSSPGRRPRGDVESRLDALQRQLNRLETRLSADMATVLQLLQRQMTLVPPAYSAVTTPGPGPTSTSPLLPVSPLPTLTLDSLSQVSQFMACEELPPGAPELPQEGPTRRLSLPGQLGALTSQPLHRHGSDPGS

This test concerns the target human ether-à-go-go-related gene (hERG) potassium channel (human, UniProt Q12809). As to the kind of experiment: primary screen, population patch clamp on CHO cells stably expressing hERG; higher = less effect of the substance.
In the case of `Cc1ccc(CCNC(=O)CN2C(=O)COc3ccc(S(=O)(=O)N4CCC(C)CC4)cc32)cc1`, the “hERG current change (%, negative = inhibition) at 10uM” value was 8.66%. Regarding `COc1cc(-c2nnc(-c3ccncc3)o2)ccc1OCc1ccccc1`, the “hERG current change (%, negative = inhibition) at 10uM” value is reported as 4.05%. To `CCN(Cc1ccccc1)C(=O)c1ccccc1C` belongs 1.76%; to `CN(C)CCO/N=C(\c1ccc(Br)cc1)c1cccnc1.O=C(O)C(=O)O`, -63.5%. To `CC(C)c1ccc(OCCCCCN2CCOCC2)cc1.O=C(O)C(=O)O` belongs -24.9%; to `O=C(CCN1CCN(CC(=O)Nc2ccccc2F)CC1)Nc1ccccc1F`, -65.4%. With `Cc1nn(-c2ccccc2)c(N2CCCC2)c1/C=N/NC(=O)c1cc2ccccc2cc1O`, the “hERG current change (%, negative = inhibition) at 10uM” value was -55.5%. For `COC(=O)c1cc(S(=O)(=O)NCCc2ccccc2)c[nH]1` the value was 5.93%; for `O=C(c1ccc(CS(=O)Cc2ccccc2Cl)o1)N1CCN(c2cccc(Cl)c2)CC1` (stereo not drawn), -41.8%. Take `Cn1c(CCN2CCOCC2)nc2cc(NS(=O)(=O)c3ccccc3)ccc21`: the “hERG current change (%, negative = inhibition) at 10uM” value was determined as -1.84%. For `COc1ccc(Cn2c(C)nc3ccc([N+](=O)[O-])cc3c2=O)cc1`, the “hERG current change (%, negative = inhibition) at 10uM” value is listed as -20%. Regarding `CCOC(=O)C(C)On1c(-c2ccccc2)nc2ccc([N+](=O)[O-])cc21` (stereo not drawn), the “hERG current change (%, negative = inhibition) at 10uM” value is recorded as -51.3%. As for `O=C(NCCNc1ccc(Cl)cc1[N+](=O)[O-])c1cccnc1`, the “hERG current change (%, negative = inhibition) at 10uM” value is -29.4%. In the case of `CSc1nnc(Cn2c(=O)sc3ccccc32)n1-c1cccc(Cl)c1`, the “hERG current change (%, negative = inhibition) at 10uM” value is on record as -37.9%. Regarding `COc1cccc(Cn2c(=O)oc3ccccc32)c1`, the “hERG current change (%, negative = inhibition) at 10uM” value is recorded as 4.3%.

For `O=C(Nc1ccc2c(c1)OCO2)c1ccc(COc2ccc3c(c2)CCC3)o1`, the “hERG current change (%, negative = inhibition) at 10uM” value is 5.22%. As to `COc1ccc(OC)c(S(=O)(=O)NCC(c2ccc3c(c2)OCO3)N2CCOCC2)c1` (stereo not drawn), the “hERG current change (%, negative = inhibition) at 10uM” value is given as -28.4%. As to `Br.C/C(CC1CC(COCC(C)C)OC1=O)=N\Nc1nc(-c2ccccc2)cs1` (stereo not drawn), the “hERG current change (%, negative = inhibition) at 10uM” value worked out at -15.5%. `CC(=O)O.COc1c(O)ccc(C2NC(=O)NC(C)=C2C(=O)Nc2ccccc2C)c1[N+](=O)[O-]` (stereo not drawn): the “hERG current change (%, negative = inhibition) at 10uM” value was 31.9%.

Regarding `CN(CC(=O)Nc1ccccc1Cl)C(=O)COC(=O)c1cc([N+](=O)[O-])ccc1N1CCOCC1`, the “hERG current change (%, negative = inhibition) at 10uM” value is on record as -44.4%. For the compound `COc1ccc(NC(=O)C2CCC(=O)N2S(=O)(=O)c2ccc(C)cc2)c(OC)c1` (stereo not drawn), the “hERG current change (%, negative = inhibition) at 10uM” value was -11%. To `COC(=O)c1[nH]c2c(c1C)C(=O)CC(c1ccc(OC)cc1)C2` (stereo not drawn) belongs 11%; to `CCCCN(CC)CCNC(=O)C1CCN(S(=O)(=O)c2cccc3nsnc23)CC1`, -11%. On to `CCC(=O)c1ccccc1OCCN1CCN(Cc2ccccc2)CC1.O=C(O)C(=O)O`, for which the “hERG current change (%, negative = inhibition) at 10uM” value was -59.1%.

Take `COc1ccc2c(COC(=O)CNC(=O)C34CC5CC(CC(C5)C3)C4)cc(=O)oc2c1`: the “hERG current change (%, negative = inhibition) at 10uM” value is listed as -31.4%. As for `CCn1c(CC(=O)Nc2cccc(OC)c2)nnc1SCC(=O)Nc1nccs1`, the “hERG current change (%, negative = inhibition) at 10uM” value is listed as -2.39%.

For `COc1ccc(C(=O)NC2CC2)cc1OC1CCN(Cc2cnn(C)c2)CC1`, the “hERG current change (%, negative = inhibition) at 10uM” value turned out to be -32.7%. As to `O=c1c2ccccc2nc(Cc2ccccc2)n1-c1ccccc1`, the “hERG current change (%, negative = inhibition) at 10uM” value was -20.9%. For `CCCCCCCCNC(=O)c1ccc(C)cc1` the value was 10.9%; for `Clc1ccc(-c2cn(-c3ccc(Cl)cc3)c3[n+]2CCCCC3)cc1.[Br-]`, -52.7%; for `COc1ccc(OCCn2ccnc2C)cc1.O=C(O)C(=O)O`, -0.197%. Take `CCn1c(C(=O)NCc2cccnc2)cc2sc(Cl)cc21`: the “hERG current change (%, negative = inhibition) at 10uM” value is given as -57.2%. As for `O=C(Nc1cc(C(=O)N2CCN(c3ccccc3O)CC2)ccc1Cl)c1cccs1`, the “hERG current change (%, negative = inhibition) at 10uM” value is recorded as -60.1%.

For the compound `CCCCCOC(=O)C1=C(C)NC(=O)NC1c1ccc(N(C)C)cc1` (stereo not drawn), the “hERG current change (%, negative = inhibition) at 10uM” value was 12.5%. Turning to `Cc1cc(Cl)ccc1OCC(=O)N1CCN(C)CC1`, the “hERG current change (%, negative = inhibition) at 10uM” value was -12.5%. Regarding `Cn1c(=O)c2c(ncn2CC(=O)OCC(=O)NC2CCCc3ccccc32)n(C)c1=O` (stereo not drawn), the “hERG current change (%, negative = inhibition) at 10uM” value was found to be 2.36%. To `COCCN1C=C2C(=O)C(C)(OC(=O)CCC(=O)OC)C(=O)C(Br)=C2C=C1c1ccc(OC)cc1` (stereo not drawn) belongs 7.96%; to `O=C(CSc1nnc(CNC(=O)c2cccs2)o1)Nc1ccc(Cl)cc1`, -4.26%. Regarding `C[C@H]1CCC(=O)N([C@H](CSc2ccccc2)Cc2ccccc2)CC1`, the “hERG current change (%, negative = inhibition) at 10uM” value is given as -37%. `Cl.O=C(CN1CCCC1)Nc1ccc(OC(F)(F)F)cc1`: the “hERG current change (%, negative = inhibition) at 10uM” value worked out at -41.1%. `O=C(C1CCC(=O)N(C2CCCC2)C1)N1CCN(c2ccc(Cl)cc2)CC1` (stereo not drawn): the “hERG current change (%, negative = inhibition) at 10uM” value is on record as -61%. Consider `COc1ccc(COCC(O)CN2CCCCC2)cc1OC.Cl` (stereo not drawn), for which the “hERG current change (%, negative = inhibition) at 10uM” value is recorded as 16.6%. As for `C/C(=N\NC(=O)COc1ccccc1-c1ccccc1)c1cccnc1`, the “hERG current change (%, negative = inhibition) at 10uM” value is on record as -53.9%. As for `CCOc1ccccc1CN1CCCC(C(=O)c2ccc(OC)c(OC)c2)C1` (stereo not drawn), the “hERG current change (%, negative = inhibition) at 10uM” value was -74.2%.

Regarding `CCCC(=O)N1CCN(c2nnc(-c3ccccc3)c3ccccc23)CC1`, the “hERG current change (%, negative = inhibition) at 10uM” value was -45.4%.

As to `CCSc1nnc(Cn2c(=O)sc3ccccc32)n1-c1ccccc1C`, the “hERG current change (%, negative = inhibition) at 10uM” value is recorded as -2.71%. To `Cc1ccc(OCCOc2ccc(Br)cc2)c([N+](=O)[O-])n1` belongs -6.68%. In the case of `COc1ccc(/C=N/NC(=O)c2ccncc2)cc1OC`, the “hERG current change (%, negative = inhibition) at 10uM” value was 15.5%.
